The record followed here is PubChem BioAssay AID602346 (Broad Institute, 2012).

In all, about 340,000 compounds went through this assay and about 1,200 (0.35%) were called active. Many of the other results were omitted from the sample, so actives are more common in it than they were. Unmarked numbers belong to inactive results. Cut-off read from the data, not from the text of the source: active = inhibition above about 50% (passing the limit was not always enough); inconclusive = no clear call, values can overlap the other calls; inactive = below about 31%.

The assay can be described thus: blockers of Vif multimerization in cells – imaging, HEK293T, single point, primary screen (AID 602346). To be noted: Vif self-association by quenched fluorescence, 24 h, at 7.49 µM, stronger effect = higher value.
In general, inhibition refers to the relative decrease from the control value, in per cent. With `COc1ccc(CN(C)C(=O)Cc2ccsc2)c(OC)c1OC`, the inhibition was -9.61%. Turning to `CCCOc1ccc(F)cc1-c1cc(C(=O)NCc2ccc(F)cc2)[nH]n1`, the inhibition was 14.3%. With `NC(c1csc(NC(=O)Nc2ccccc2Oc2ccccc2)n1)c1ccccc1Cl` (stereo not given) the figure was -9.54%. `C/C(=N\NC(=O)c1ccc2ccccc2c1)c1cccnc1`: the inhibition was -7.71%. Then `CC(=O)Nc1cc(-c2ccccc2N(C)C)cn2c(-c3ccc(F)c(Cl)c3)cnc12`, with -4.22%; and `CCCN(CCC)c1nc2c(C)cccn2c(=O)c1/C=C1/SC(=S)N(Cc2ccco2)C1=O`, with 146% (active). `Cc1cc(Cl)ccc1-c1nc(NCCN(C)C)nc2ccsc12`: the inhibition was -1.21%.

`COc1cccc(-c2cnc(OC(C)(C)C)nc2OC(C)(C)C)c1`: the inhibition is -0.006%. For `COc1ccc(C2CC(c3ccc([N+](=O)[O-])cc3)=NN2C(C)=O)cc1` (stereo not given), the inhibition is 1.95%.

On to `C=CCn1nc(C(=O)OCC)cc1-c1sc(NC(=O)c2ccccc2)nc1C`, for which the inhibition is -3.36%. Consider `CC(=O)c1ccc(Nc2nc(C(N)c3ccccc3)cs2)cc1` (stereo not given), for which the inhibition was -5.96%.

Consider `CCN(CC)CCn1c2ccc(Cl)cc2c2nc(C)sc21`, for which the inhibition is 16.1%. `COC(=O)Nc1nc2ccc(Sc3ccccc3)cc2[nH]1`: the inhibition is 57% (active). `OC(c1cc(Cl)cc(Cl)c1)c1ncc(-c2ccccc2C(F)(F)F)[nH]1` (stereo not given): the inhibition is 7.62%. Then `CCOP(=O)(OCC)C(Cc1ccccc1)N=C(c1ccccc1)c1ccccc1` (stereo not given), with -3.63%; and `COc1ccc(N/C=C(\C2OC(=O)c3ccccc32)[N+](=O)[O-])cc1` (stereo not given), with 50.1% (active). For `COc1cccc(-n2c(SCC(=O)c3c[nH]c4ccccc34)nc3ccccc3c2=O)c1`, the inhibition was -2.01%. Consider `CN(C)CCNC(=O)c1cccc(-c2cnc3c(NC=O)cc(-c4cccc(C(F)(F)F)c4)cn23)c1`, for which the inhibition is 5.61%.

Take `COc1ccc(-c2cc(C(F)(F)F)nc(S(C)(=O)=O)n2)cc1OC`: the inhibition was 90.1% (active). Turning to `O=C1C=C(NS(=O)(=O)c2ccccc2)C(=O)c2ccccc21`, the inhibition is 5.11%.

With `CCCCCCNC(=O)O[C@H]1CN(C(=O)OC(C)C)N(C(=O)OC(C)C)[C@@H]2CN(S(=O)(=O)c3ccc(C)cc3)C[C@]12O`, the inhibition is -2.14%. Take `O=C1[C@H]2[C@@H](c3ccc(C(F)(F)F)cc3)N[C@]3(CCCN(Cc4ccc(Br)cc4)C3=O)[C@H]2C(=O)N1Cc1ccccc1`: the inhibition is 1.02%. For `O=C(c1ccco1)N1CCN(C(=O)C2c3ccccc3Oc3ccccc32)CC1`, the inhibition is 2.39%. Consider `CC(=O)Nc1cc(-c2ccccc2F)cn2c(-c3cccc(C(F)(F)F)c3)cnc12`, for which the inhibition was -25.4%.

With `Cc1ccc(C(=O)NC(=S)NCCN2CCOCC2)cc1`, the inhibition is 50.2% (active).

Turning to `Cc1cc(=O)[nH]c(SCC(=O)Nc2ccc(Br)cc2)n1`, the inhibition is -3.77%.

For the molecule `Cc1cc(C)cc(C(=O)NCCN2CCOCC2)c1`, the inhibition is -5.07%. As to `O=C(COC(=O)c1ccc(O)cc1)Nc1nccs1`, the inhibition was 2.05%.

Consider `CC(C)(C)n1nc(Cc2cccc3ccccc23)c(C#N)c1N`, for which the inhibition is 13.5%.

As to `C#Cc1cc(N2CCN(C(=O)c3ccoc3)CC2)n2nc(-c3cccc(Cl)c3)cc2n1`, the inhibition is -5.39%. As for `CC(=O)Nc1cc(-c2ccc(N3CCN(C)CC3)cc2)cn2c(-c3ccc(F)cc3)cnc12`, the inhibition was -22.4%. Turning to `COc1ccc(-c2ccc(C(=O)NC(C)C)c3occc23)c(C)c1`, the inhibition is -26.1%. With `COc1ccccc1CNC(=O)c1cc(-c2cc(Cl)ccc2C)n[nH]1` the figure was 20.2%; with `O=C(NCc1cccc(Cl)c1)C1CCN(c2nnc(N3CCCC3=O)s2)CC1`, 3.92%. Regarding `CC(C)C[C@H]1CNC(=S)N1C[C@H]1CCCN1C[C@H](Cc1ccc(O)cc1)N1C[C@H](Cc2ccc(O)cc2)N(CC2CCCCC2)C1=S`, the inhibition was 5.91%. Regarding `COC(=O)NNC1=CC(=O)CC(C)(C)C1`, the inhibition is 7.17%. Consider `CCCCN(C=O)c1c(CC)nc2c(OCCC3CCCCC3)cccn12`, for which the inhibition is -3.38%. For the molecule `COc1ccc(/C=C(\C#N)c2c[nH]c3ccccc23)cc1`, the inhibition was 52.1% (active).

For the molecule `COc1ccc(-c2nc3cnccn3c2NC(C)(C)CC(C)(C)C)cc1O`, the inhibition is -5.81%. Take `CC(=O)Oc1ccc(Cn2c(C)c(C(=O)NCc3ccc(C#N)cc3)sc2=O)cc1`: the inhibition was 1.95%. With `COc1ccc(-c2cc(-c3ccc(N)cc3)nc(N)c2C#N)cc1OC` the figure was -0.12%; with `CCN(CC)CCCC(C)n1c2nc(=O)[nH]c(=O)c-2nc2cc(Cl)ccc21` (stereo not given), 128% (active); with `COCOCCn1cc(CN2CCS(=O)(=O)N(Cc3ccc(-c4ccccc4)cc3)C(CC(C)C)C2=O)nn1` (stereo not given), 15.8%.

Regarding `COc1ccc(-c2ccc(Nc3ccc(S(=O)(=O)N4CCCC4)cc3)nn2)cc1OC`, the inhibition was -7.98%.

Consider `CN(C)C(=O)c1cc(Br)ccc1Cl`, for which the inhibition was 102% (active). In the case of `CC[C@]1(O)C[C@@H]2CN(CCc3c([nH]c4ccccc34)[C@@](C(=O)OC)(c3cc4c(cc3OC)N(C)[C@H]3[C@@](O)(C(=O)OC)[C@H](OC(C)=O)[C@]5(CC)C=CCN6CC[C@]43[C@@H]65)C2)C1`, the inhibition was 79.8% (active).

As for `N#CC(=C1CCCC1)c1nc(-c2ccc(Cl)cc2)cs1`, the inhibition is 3%. Regarding `NS(=O)(=O)c1cccc(NC(=O)COC(=O)/C=C/c2ccco2)c1`, the inhibition was 40.9%. For `COc1ccc(C(=O)NCc2nnc(SCC(=O)Nc3cccc(OC)c3)o2)cc1`, the inhibition was 19%. As to `CC(C)Oc1cc(F)ccc1-c1cc(C(=O)Nc2cccc(Cl)c2)[nH]n1`, the inhibition is -9.5%. Turning to `CC(C)n1cnc2c(NCc3ccccc3)cc(OCC3CCN(C)CC3)cc21`, the inhibition is 78.2% (active). Then `Nc1c(N(Cc2ccco2)C(=O)c2cccc(F)c2)c(=O)[nH]c(=O)n1Cc1ccccc1`, with 6.01%. With `Cc1cccc(C(=O)NC2CCN(CC(=O)Nc3cccc(Cl)c3)CC2)c1` the figure was -0.446%; with `COc1ccc(/C=C/C(=O)c2c(O)cc(OC)cc2OC)cc1`, -16.7%; with `CC(C)c1cc(N=O)cc(C(C)C)c1O`, 3.46%.
